# Assay results: PubChem BioAssay (NCATS)
# Records with an inconclusive call do not appear. A call without a number means that no potency is given here. Unmarked numbers belong to inactive results. Calls of active or inactive are those of the source. Calls come from the whole dose curve; as a rule, active = well fitted curve in the direction sought with a large enough effect; inconclusive = small, poorly fitted or top-dose-only effect, or another doubt; inactive = no such curve, though single readings can be large; an effect the other way counts as inactive or inconclusive. Numbered stars: 1 amine (or outer) side, 2 acyl side, 3 side chain; on linkers, the order of the positions; unused ones are H or OH. Square brackets hold non-standard residues; d marks the D form. Peptide text beside a SMILES is read from it. X1 = CCCCCCCCCC(=O)[C@H](C(=O)[*:2])[C@@H]1CNC(=O)[C@@H](N[*:1])CS1
# Assays:
# [1] = SDT Cancer Cell Toxicity qHTS against the NCATS CANVASS Library (AID 1347365); note: nearly all actives have a fitted effect of over 60% in size; note: potency is the fitted concentration of half-maximal effect;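 for activity change, negative = cytotoxicity: SDT canine glioma cells 500 per well in 1536 well plates; series mostly up to about 46 µM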
# Procedure, shortened: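 Cytotoxicity is measured from cellular ATP: compounds in an 11-point concentration series are pinned onto SDT cells, incubated 72 hr at 37C, then CellTiterGlo is added and luminescence read.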
# [2] = biological target: Nuclear receptor subfamily 1 group I member 3 (Homo sapiens) (UniProt Q14994); assay: qHTS for Constitutive Androstane Receptor (CAR) Antagonist screened against the NCATS CANVASS Library (AID 1347372); note: potency is the fitted concentration of half-maximal effect;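 for activity change, negative = inhibition: cells stimulated with 50 nM CITCO agonist so inhibition reflects antagonism; luciferase from CYP2B6 promoter reporter driven by hCAR in HepG2 cells; series mostly up to about 46 µM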
# Chain of Nuclear receptor subfamily 1 group I member 3 (Homo sapiens) (Q14994 whole entry, looked up): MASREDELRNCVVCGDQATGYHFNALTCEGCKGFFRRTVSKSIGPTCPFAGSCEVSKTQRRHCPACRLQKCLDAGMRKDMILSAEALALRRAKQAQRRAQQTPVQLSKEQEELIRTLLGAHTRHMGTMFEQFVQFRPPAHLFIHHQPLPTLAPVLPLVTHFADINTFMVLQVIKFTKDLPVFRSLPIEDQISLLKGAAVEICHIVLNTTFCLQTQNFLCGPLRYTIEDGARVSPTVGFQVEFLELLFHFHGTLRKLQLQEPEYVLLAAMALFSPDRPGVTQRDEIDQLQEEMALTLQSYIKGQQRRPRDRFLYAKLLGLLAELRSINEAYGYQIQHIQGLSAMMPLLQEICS
# Procedure, shortened: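 Luminescence readout (ONE-Glo, 30 min RT) of CYP2B6-2.2kb reporter in HepG2-hCAR cells after 24hr, 37C treatment with compound against 50 nM CITCO; CellTiter-Fluor viability read beforehand.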
# [3] = Cytotoxicity qHTS for assessment of Hepg2 cells membrane integrity screened against the NCATS CANVASS Library (AID 1347387)
# Procedure, shortened: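 Cells were seeded at 2000 per well and left overnight to attach. Compounds were pin-transferred to give 0.59 nM - 46 uM in an 11-point series and incubated 5 hr at 37C. CytoTox-ONE reagent was added and, after 10 min at room temperature, fluorescence (ex 560, em 590 nm) was read.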
# [4] = qHTS for activators of dead-cell proteases activity screened against the NCATS CANVASS Library (AID 1347392);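 note: luminescence from protease leaking out of membrane-damaged cells cleaving impermeant substrate; rising signal means more cytotoxicity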; note: potency is the fitted concentration of half-maximal effect
# Procedure, shortened: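 HepG2, 2000 cells/well, 18 h attach; cpd 11-pt, 5 h 37C 5% CO2; CytoTox-Glo (AAF-aminoluciferin) 15 min RT; luminescence read.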
# [5] = Panc-1005 Cancer Cell Toxicity qHTS against the NCATS CANVASS Library (AID 1347349); note: nearly all actives have a fitted effect of over 60% in size; note: potency is the fitted concentration of half-maximal effect; for activity change, negative = cytotoxicity: series mostly up to about 38 µM
# Procedure, shortened: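 1000 cells/well; 4 h settle; 11-pnt titration; 72 h, 37 degrees C, 5% CO2; CellTiter-Glo, 15min RT; luminescence read.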
# [6] = HEK-293 Cancer Cell Toxicity qHTS against the NCATS CANVASS Library (AID 1347355); note: nearly all actives have a fitted effect of over 65% in size; note: potency is the fitted concentration of half-maximal effect; for activity change, negative = cytotoxicity: series mostly up to about 46 µM; for outcome: series mostly up to about 46 µM
# Procedure, shortened: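 First, 1000 cells go into each well and rest for 4 hours. Next, an 11-point dilution range is pinned in. Plates then incubate 72 hours before CellTiter-Glo addition and luminescence reading.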
# [7] = tested on: NAD(P)H diaphorase (Clostridium kluyveri); assay: Diaphorse counterscreen qHTS: Assay Interference Panel against the NCATS CANVASS Library (AID 1347362)
# Procedure, shortened: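 Clostridium kluyveri diaphorase in PBS + 0.01% Tween-20 preincubated 15 min with compounds. Resazurin and NADH then added for 5 min at room temperature in the dark; resorufin fluorescence read (ex 525, em 598).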
# [8] = qHTS for Antimalaria activity screened against the NCATS CANVASS Library (AID 1347380); note: nearly all actives have a fitted effect of over 40% in size; note: potency is the fitted concentration of half-maximal effect;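 for activity change, negative = inhibition: Plasmodium falciparum strain Dd2 asexual parasites grown in red blood cells; series mostly up to about 29 µM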
# Procedure, shortened: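 Compounds are titrated over 11 concentrations onto Dd2 parasite cultures (0.3% parasitemia, 2.5% hematocrit). Growth over 72 h at 37C in low oxygen is measured as SYBR Green DNA fluorescence after lysis.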
# [9] = KB-8-5-11 Cancer Cell Toxicity qHTS against the NCATS CANVASS Library (AID 1347364); note: nearly all actives have a fitted effect of over 75% in size; for activity change, negative = toxicity: series mostly up to about 46 µM
# Procedure, shortened: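 Terse: KB-8-5-11, 500 cells/well, 72 hr, 37C/5% CO2, 11-pt titration, CellTiter-Glo readout; confirmatory runs ± 1uM tariquidar in medium.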
# [10] = Primary qHTS for inhibitors of nuclear receptor binding SET domain protein 2 (NSD2) in an isogenic RCH-ACV NSD2 p.E1099K mutant (9B) (AID 1645876); note: potency is the fitted concentration of half-maximal effect; nearly all actives have a fitted effect of over 70% in size
# [11] = Primary qHTS for inhibitors of nuclear receptor binding SET domain protein 2 (NSD2) in an RCH-ACV wild type WT cells (2C) (AID 1645877); note: potency is the fitted concentration of half-maximal effect; nearly all actives have a fitted effect of over 70% in size
# [12] = biological target: Phospholipid hydroperoxide glutathione peroxidase GPX4 (Homo sapiens) (UniProt P36969); assay: Primary qHTS Assay for Inhibitors of Recombinant Selenoprotein Glutathione Peroxidase 4 (GPX4) (AID 1845192); details: outcome: dose series up to 50 µM unless noted; note: series mostly up to about 50 µM; nearly all actives have a fitted effect of over 65% in size
# Chain of Phospholipid hydroperoxide glutathione peroxidase GPX4 (Homo sapiens) (P36969 whole entry, looked up): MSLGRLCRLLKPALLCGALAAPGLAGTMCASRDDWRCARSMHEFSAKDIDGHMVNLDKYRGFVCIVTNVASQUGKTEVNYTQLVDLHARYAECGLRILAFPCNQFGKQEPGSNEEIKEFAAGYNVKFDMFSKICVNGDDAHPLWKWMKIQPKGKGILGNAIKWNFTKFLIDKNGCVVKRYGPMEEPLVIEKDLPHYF
# Procedure, shortened: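 Steps: GPX4 plus compound, 30 min RT; add GR/GSH/NADPH master mix; start with cumene hydroperoxide; read 340/450 nm fluorescence at 0 and 15 min. Finals were 200 nM GPX4, 1 mM GSH, 0.5 mM CHP, 0.5 mM NADPH, 100 nM GR.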
structure (smiles),measurement,setting,value
C[C@@H]1C(=O)[C@]23CC[C@H]1C[C@]21O[C@H]2C(C)(C)C=CC(=O)[C@@]23COC1=O,Potency,[1],inactive
same,Potency,[2],inactive
same,outcome,[3],inactive
same,Potency,[4],inactive
C=C1C[C@@]23C=CC(=O)[C@@](C)(CCC(=O)Nc4c(O)ccc(C(=O)O)c4O)C2C[C@@H]1CC3 (stereo partly specified),Potency,[5],inactive
same,Potency,[6],inactive
same,Potency,[7],inactive
same,Potency,[1],inactive
same,Potency,[8],inactive
same,outcome,[3],inactive
same,Potency,[4],inactive
CCCCCCCCCC(=O)[C@@H]1C(=O)N[C@@H](CC(C)C)C(=O)N[C@H](C)C(=O)N2CCC[C@H]2C(=O)N[C@@H](C(C)C)C(=O)N[C@H]2CS[C@H]1CNC2=O (cyclo(L[dA]PV[X1])),Potency,[5],inactive
same,Potency,[9],inactive
same,Potency,[2],inactive
same,Potency,[8],0.0033 µM (active)
same,outcome,[3],inactive
same,Potency,[4],inactive
O=C(CCCCCCC(=O)Nc1ccc(C2OC(CSc3nc(-c4ccccc4)c(-c4ccccc4)o3)CC(c3ccc(CO)cc3)O2)cc1)NO (stereo unspecified),Potency,[10],5.15 µM (active)
same,Potency,[11],3.65 µM (active)
same,Potency,[12],inactive
COc1cc(O)c2c3c(c(O)cc(C)c13)C(=O)OC2,Potency,[5],inactive
same,Potency,[1],inactive
same,Potency,[8],inactive
same,Potency,[4],inactive
Oc1ccc(C2c3c(O)cc(O)cc3[C@@H]3C(c4ccc(O)cc4)c4c(O)cc(O)cc4[C@H]23)cc1 (stereo partly specified),Potency,[6],inactive
same,Potency,[7],inactive
same,Potency,[9],inactive
same,Potency,[1],inactive
same,Potency,[2],inactive
O=C(O)[C@@]12CO[C@@]3(O)C4CCN(CC[C@H]31)[C@H]4c1c2[nH]c2ccccc12,Potency,[5],inactive
same,Potency,[6],inactive
same,Potency,[1],inactive
same,Potency,[2],inactive
same,outcome,[3],inactive
same,Potency,[4],inactive
C=C1C(=O)O[C@H]2C[C@H](C)[C@@H]3CC(=O)C(C)=C3[C@H](O)[C@H]12,Potency,[7],inactive
COc1ccc([C@@H]2c3cc(OC)c(OC)cc3C(=O)[C@H](C)C2C)cc1OC (stereo partly specified),"activity change, negative = cytotoxicity",[5],1.86% [at 7.64 µM]
same,outcome,[6],inactive [at 9.19 µM]
same,"activity change, negative = inhibition",[7],0.301% [at 11.5 µM]
same,"activity change, negative = toxicity",[9],-6.69% [at 9.19 µM]
same,"activity change, negative = inhibition",[2],-2.16% [at 9.19 µM]
same,cytotoxicity (LDH release),[3],0.689 [at 9.19 µM]
C=C1C(=O)C[C@H]2C[C@@H]1[C@]2(C)CCC=C(C)C,Potency,[5],inactive
same,Potency,[7],inactive
same,Potency,[4],inactive
C=C1C[C@@]23C=CC(=O)[C@@](C)(CCCC(C)C(=O)O)[C@@H]2C[C@@H]1CC3 (stereo partly specified),Potency,[5],inactive
same,Potency,[6],inactive
same,Potency,[7],inactive
same,Potency,[9],inactive
same,Potency,[1],inactive
same,Potency,[8],inactive
same,outcome,[3],inactive
C=C[C@@]1(C)CC[C@@H]([C@H](C)C(=O)/C=C/C(C)C)O1,Potency,[5],inactive
same,Potency,[6],inactive
same,Potency,[7],inactive
same,Potency,[2],inactive
same,Potency,[8],inactive
O=c1cc(-c2ccc(O)cc2)oc2c([C@@H]3OC(CO)[C@H](O)[C@@H](O)[C@H]3O)c(O)cc(O)c12 (stereo partly specified),Potency,[6],inactive
same,Potency,[9],inactive
same,Potency,[8],0.0013 µM (active)
same,Potency,[4],inactive
C/C1=C\CC(=O)/C=C/C=C\c2csc(n2)[C@@H](C)NC(=O)C[C@@](S)([C@@H](C)C(=O)O)CC1,Potency,[5],inactive
same,Potency,[6],inactive
same,Potency,[9],inactive
same,Potency,[8],inactive
same,outcome,[3],inactive
C/C=C/C=C/C1(O)C2C=C3C(=O)CC45C(=O)C(O)=C(C)C(=O)C4C1C1(C(=O)C(O)=C(C)C(=O)C351)C2C (stereo unspecified),Potency,[5],inactive
same,Potency,[7],inactive
same,Potency,[9],inactive
same,Potency,[1],inactive
same,Potency,[2],inactive
same,outcome,[3],inactive
same,Potency,[4],inactive
O=C(O)CC1OC(=O)c2c(O)cccc21 (stereo unspecified),Potency,[5],inactive
same,Potency,[1],0.0132 µM (active)
same,Potency,[2],inactive
O=c1cc(-c2ccc(O)c(O[C@@H]3O[C@H](CO)[C@@H](O)[C@H](O)[C@H]3O)c2)oc2cc(O[C@@H]3O[C@H](CO)[C@@H](O)[C@H](O)[C@H]3O)cc(O)c12,Potency,[5],inactive
same,Potency,[9],inactive
same,Potency,[2],inactive
same,Potency,[8],0.0047 µM (active)
same,outcome,[3],inactive
C/C=C/c1cc(OC)c2c(c1)[C@@H](C)[C@H](c1ccc(O)c(OC)c1)O2,Potency,[6],inactive
same,Potency,[7],inactive
same,Potency,[9],inactive
same,Potency,[1],inactive
same,Potency,[2],inactive
same,Potency,[8],inactive
same,outcome,[3],inactive
CN1C(=O)[C@]23SS[C@@]1(C)C(=O)N2[C@H]1Nc2ccccc2[C@]1(c1c[nH]c2ccccc12)[C@@H]3O,Potency,[5],0.668 µM (active)
same,Potency,[2],10.5 µM (active)
same,outcome,[3],inactive
same,Potency,[4],inactive
C/C(=C\[C@H](C)C(=O)CCCC1CC(=O)NC(=O)C1)C(O)[C@@H](C)[C@H](O)C/C=C/CC/C=C/C(=O)O (stereo partly specified),Potency,[5],inactive
same,Potency,[6],inactive
same,Potency,[9],inactive
same,Potency,[2],inactive
same,Potency,[8],inactive
same,outcome,[3],inactive
same,Potency,[4],inactive
CC(=O)[C@@H]1[C@@H](O)C[C@H]2[C@]3(C)CC[C@H]4C(C)(C)CCC[C@]4(CO)[C@H]3C[C@H]3OC(=O)[C@@H]1[C@@]32C,Potency,[5],inactive
same,Potency,[7],inactive
same,Potency,[9],inactive
same,Potency,[1],inactive
same,Potency,[2],inactive
same,outcome,[3],inactive
CS/C=C/C(N)=O,Potency,[5],inactive
same,Potency,[6],inactive
same,Potency,[1],inactive
same,Potency,[8],inactive
same,outcome,[3],inactive
same,Potency,[4],inactive
CCCCCCCCCCCCCCC[C@H](O)C[C@@H](O)C[C@@H](O)C[C@@H](O)C[C@@H](O)C[C@H]1CC=CC(=O)O1,Potency,[5],1.88 µM (active)
same,Potency,[6],5.26 µM (active)
same,Potency,[7],inactive
same,Potency,[8],3.75 µM (active)
same,Potency,[4],13.2 µM (active)
